Assay results published in publication PMC7862700, “An all-to-all approach to the identification of sequence-specific readers for epigenetic DNA modifications on cytosine”.

How the values were obtained:
Experiment in all cases: DAPPL (digital affinity profiling via proximity ligation, sequencing); 10 mM Tris-HCl pH 7.5, 50 mM NaCl, 1 mM DTT, 4% glycerol, room temperature, 30 min; GST-TFs on glutathione beads, 16-mer random dsDNA library, 0.1% formaldehyde crosslink after washing; high values mean tight binding
Conditions in all cases: protein: recombinant; tags: N-terminal GST; dsDNA, one strand shown
ELK1 = target: T1, ELK1 (Homo sapiens, UniProt P19419 1-428)
T1 sequence: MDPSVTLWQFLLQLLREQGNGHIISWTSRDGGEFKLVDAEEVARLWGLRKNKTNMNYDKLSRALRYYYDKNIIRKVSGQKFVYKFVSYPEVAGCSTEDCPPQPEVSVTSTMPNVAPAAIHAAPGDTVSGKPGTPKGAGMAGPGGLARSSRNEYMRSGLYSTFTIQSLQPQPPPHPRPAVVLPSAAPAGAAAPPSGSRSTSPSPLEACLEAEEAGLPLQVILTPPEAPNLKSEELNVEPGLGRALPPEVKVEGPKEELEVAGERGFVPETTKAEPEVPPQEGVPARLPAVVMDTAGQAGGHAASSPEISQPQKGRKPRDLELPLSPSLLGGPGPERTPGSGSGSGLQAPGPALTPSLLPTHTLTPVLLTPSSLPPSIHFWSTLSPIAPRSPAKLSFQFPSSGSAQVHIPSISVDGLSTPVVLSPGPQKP
How it was run: (§1)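 Sequencing on an Illumina NextSeq500 followed washing, crosslinking with 0.1% formaldehyde, proximity ligation (BsaI/T4 ligase, 1 h, 37 °C) and PCR amplification of pools that had been incubated for 30 min at room temperature with 200 nmole of a random double-stranded 16-mer DNA library in Tris/NaCl/DTT/glycerol buffer. Each pool held DNA-barcoded human transcription factors, expressed in yeast as GST fusions and captured on glutathione beads, plus a tag-only sample. Binding signal is a hexamer's read frequency for a factor divided by its frequency in the tag-only sample.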

GABPA = target: T2, GABPA (Homo sapiens, UniProt Q06546 1-454)
T2 sequence: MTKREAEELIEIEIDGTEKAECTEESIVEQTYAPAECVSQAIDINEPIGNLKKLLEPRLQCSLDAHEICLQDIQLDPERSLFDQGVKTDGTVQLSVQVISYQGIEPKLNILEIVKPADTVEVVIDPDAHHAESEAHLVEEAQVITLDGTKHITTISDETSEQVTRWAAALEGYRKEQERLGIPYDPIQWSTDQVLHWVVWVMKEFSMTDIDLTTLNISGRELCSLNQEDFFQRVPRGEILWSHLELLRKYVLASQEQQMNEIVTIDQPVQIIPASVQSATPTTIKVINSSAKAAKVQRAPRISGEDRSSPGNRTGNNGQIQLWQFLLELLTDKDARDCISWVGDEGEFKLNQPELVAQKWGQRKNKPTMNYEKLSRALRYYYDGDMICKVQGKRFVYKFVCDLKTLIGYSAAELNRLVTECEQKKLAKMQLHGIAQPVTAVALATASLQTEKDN
How it was run: as §1

ERG = target: T3, ERG (Homo sapiens, UniProt P11308 1-479)
T3 sequence: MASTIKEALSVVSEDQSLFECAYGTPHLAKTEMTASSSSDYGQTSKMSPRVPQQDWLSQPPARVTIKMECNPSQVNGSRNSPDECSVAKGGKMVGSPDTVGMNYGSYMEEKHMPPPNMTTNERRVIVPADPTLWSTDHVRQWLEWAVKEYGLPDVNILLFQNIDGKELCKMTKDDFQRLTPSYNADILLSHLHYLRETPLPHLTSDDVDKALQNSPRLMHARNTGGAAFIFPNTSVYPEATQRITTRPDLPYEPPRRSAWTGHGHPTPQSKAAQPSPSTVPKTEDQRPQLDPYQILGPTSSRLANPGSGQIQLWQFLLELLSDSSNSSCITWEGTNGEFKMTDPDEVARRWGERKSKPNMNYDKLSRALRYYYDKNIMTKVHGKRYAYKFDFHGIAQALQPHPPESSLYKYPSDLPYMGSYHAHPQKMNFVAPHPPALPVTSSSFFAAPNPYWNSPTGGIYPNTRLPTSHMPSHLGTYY
How it was run: as §1

ELF1 = ELF1 (Homo sapiens, UniProt P32519 1-619)
How it was run: as §1

EHF = target: T4, EHF (Homo sapiens, UniProt Q9NZC4 1-300)
T4 sequence: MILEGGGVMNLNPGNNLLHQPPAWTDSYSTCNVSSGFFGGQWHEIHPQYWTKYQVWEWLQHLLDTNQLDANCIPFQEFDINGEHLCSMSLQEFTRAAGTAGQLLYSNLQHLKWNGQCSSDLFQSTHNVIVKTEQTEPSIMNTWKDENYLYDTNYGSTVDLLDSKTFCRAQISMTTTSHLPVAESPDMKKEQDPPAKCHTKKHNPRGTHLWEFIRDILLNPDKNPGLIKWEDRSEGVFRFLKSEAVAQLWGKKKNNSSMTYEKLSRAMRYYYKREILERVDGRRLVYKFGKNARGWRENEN
How it was run: as §1

SPIB = SPIB (Homo sapiens, UniProt Q01892 1-262)
How it was run: as §1

FEV = target: T5, FEV (Homo sapiens, UniProt Q99581 1-238)
T5 sequence: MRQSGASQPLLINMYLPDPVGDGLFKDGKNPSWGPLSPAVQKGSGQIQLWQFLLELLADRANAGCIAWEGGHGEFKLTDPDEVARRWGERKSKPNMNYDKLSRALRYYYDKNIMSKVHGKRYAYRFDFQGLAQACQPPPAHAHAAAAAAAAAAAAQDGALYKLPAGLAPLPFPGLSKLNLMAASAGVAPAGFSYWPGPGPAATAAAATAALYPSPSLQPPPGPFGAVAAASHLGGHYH
How it was run: as §1

ETV5 = ETV5 (Homo sapiens, UniProt P41161 1-510)
How it was run: as §1

ELF4 = ELF4 (Homo sapiens, UniProt Q99607 1-663)
How it was run: as §1

Sequence of SPIB (Q01892 whole entry): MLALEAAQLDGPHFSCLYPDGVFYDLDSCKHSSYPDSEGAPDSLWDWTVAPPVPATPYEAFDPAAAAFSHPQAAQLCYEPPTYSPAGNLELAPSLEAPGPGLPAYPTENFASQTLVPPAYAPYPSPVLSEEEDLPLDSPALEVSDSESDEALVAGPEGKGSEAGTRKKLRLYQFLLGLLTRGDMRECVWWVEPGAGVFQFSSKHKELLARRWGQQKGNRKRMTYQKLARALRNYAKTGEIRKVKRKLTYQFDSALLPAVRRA
Sequence of ELF1 (P32519 whole entry): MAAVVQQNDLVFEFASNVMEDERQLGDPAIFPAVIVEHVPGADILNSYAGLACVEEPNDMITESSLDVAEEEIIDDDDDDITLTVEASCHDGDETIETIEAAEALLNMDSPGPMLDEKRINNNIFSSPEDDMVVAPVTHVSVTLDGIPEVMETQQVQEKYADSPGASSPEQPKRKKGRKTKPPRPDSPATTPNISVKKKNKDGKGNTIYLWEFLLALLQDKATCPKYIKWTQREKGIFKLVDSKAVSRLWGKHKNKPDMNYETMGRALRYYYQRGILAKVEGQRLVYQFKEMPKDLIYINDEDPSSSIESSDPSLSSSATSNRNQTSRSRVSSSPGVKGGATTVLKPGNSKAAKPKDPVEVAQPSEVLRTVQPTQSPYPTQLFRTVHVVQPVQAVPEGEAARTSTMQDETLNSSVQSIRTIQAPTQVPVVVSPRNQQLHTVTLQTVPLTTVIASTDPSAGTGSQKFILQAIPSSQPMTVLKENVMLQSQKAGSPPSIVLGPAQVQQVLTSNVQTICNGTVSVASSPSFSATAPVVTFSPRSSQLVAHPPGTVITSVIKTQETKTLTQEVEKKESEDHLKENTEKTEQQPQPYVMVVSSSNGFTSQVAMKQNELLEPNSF
Sequence of ELF4 (Q99607 whole entry): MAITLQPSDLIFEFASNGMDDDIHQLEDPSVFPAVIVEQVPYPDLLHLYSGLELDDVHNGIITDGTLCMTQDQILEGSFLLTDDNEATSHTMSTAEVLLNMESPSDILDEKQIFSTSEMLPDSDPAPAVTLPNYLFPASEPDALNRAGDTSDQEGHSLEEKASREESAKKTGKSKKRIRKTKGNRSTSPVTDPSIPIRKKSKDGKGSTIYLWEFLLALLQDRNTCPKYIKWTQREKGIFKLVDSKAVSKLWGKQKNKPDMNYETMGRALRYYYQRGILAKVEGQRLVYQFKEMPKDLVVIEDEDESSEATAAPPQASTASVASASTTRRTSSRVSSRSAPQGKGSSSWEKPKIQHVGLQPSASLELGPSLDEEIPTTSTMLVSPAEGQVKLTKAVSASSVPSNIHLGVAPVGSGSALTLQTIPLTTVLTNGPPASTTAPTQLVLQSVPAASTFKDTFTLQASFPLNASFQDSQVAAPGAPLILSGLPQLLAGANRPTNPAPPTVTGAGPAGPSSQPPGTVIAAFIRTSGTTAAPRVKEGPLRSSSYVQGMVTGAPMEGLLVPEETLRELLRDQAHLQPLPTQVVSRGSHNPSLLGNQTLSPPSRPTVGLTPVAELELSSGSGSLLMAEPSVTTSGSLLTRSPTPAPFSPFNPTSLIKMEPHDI
Sequence of ETV5 (P41161 whole entry): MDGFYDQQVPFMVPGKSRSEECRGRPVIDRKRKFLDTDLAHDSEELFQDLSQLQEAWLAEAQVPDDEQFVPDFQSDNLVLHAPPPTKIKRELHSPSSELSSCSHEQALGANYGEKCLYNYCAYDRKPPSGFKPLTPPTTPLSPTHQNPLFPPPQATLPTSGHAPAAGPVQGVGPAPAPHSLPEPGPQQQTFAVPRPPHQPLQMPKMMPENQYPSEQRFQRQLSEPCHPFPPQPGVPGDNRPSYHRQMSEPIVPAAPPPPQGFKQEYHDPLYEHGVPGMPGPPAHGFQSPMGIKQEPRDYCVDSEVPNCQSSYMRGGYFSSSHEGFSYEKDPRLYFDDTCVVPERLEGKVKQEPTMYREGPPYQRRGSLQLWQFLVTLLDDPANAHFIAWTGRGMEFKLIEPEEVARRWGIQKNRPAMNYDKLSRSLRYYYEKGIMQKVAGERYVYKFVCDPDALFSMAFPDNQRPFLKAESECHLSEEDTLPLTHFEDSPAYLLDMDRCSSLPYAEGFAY

Q: What does the source list for CGATGC?
A: binding signal (ELK1): 1.1 fold enrichment (6-mer frequency, TF over GST control); binding signal (GABPA): 1.19 fold enrichment (6-mer frequency, TF over GST control); binding signal (ERG): 1.08 fold enrichment (6-mer frequency, TF over GST control); binding signal (ELF1): 1.02 fold enrichment (6-mer frequency, TF over GST control); binding signal (EHF): 1.09 fold enrichment (6-mer frequency, TF over GST control); binding signal (SPIB): 1.06 fold enrichment (6-mer frequency, TF over GST control); binding signal (FEV): 1.07 fold enrichment (6-mer frequency, TF over GST control); binding signal (ETV5): 1.11 fold enrichment (6-mer frequency, TF over GST control); binding signal (ELF4): 1.19 fold enrichment (6-mer frequency, TF over GST control)
